Laboratory results: PubChem BioAssay (NCATS)
Values joined by “and” are separate entries in the source; they are usually repeats but may differ in a detail not shown here. Equal values may be shown once. Results filed as inconclusive are left out. Where a structure was tested more than once in an assay, its records may differ in their call. Active and inactive are the calls of the source. The call rests on the fitted dose curve; in most records, active means well fitted inhibition curve with a large enough effect; inconclusive means small, poorly fitted or top-dose-only effect; inactive means flat fitted curve, though single readings scatter.

Experiments:
Assay in all cases: Cytotoxic Profiling of Annotated Libraries Using Quantitative High-Throughput Screening (AID 1296008); further: nearly all actives have a fitted effect of over 60% in size
Settings in all cases: Five cell lines viability, CellTiter-Glo ATP luminescence, 48-72 h; max response: hits give low values
CRL-7250 = system: CRL-7250
In short: (§1)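 Compounds were pin-transferred onto cells and incubated 48 or 72 hr at 37 degree Celsius, 95% humidity. CellTiter-Glo was added, plates sat 10 min at room temperature, then ATP-coupled luminescence was imaged as the viability read-out.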

HEK293 = system: HEK293
In short: as §1

HaCat = system: HaCat
In short: as §1

KB-3-1 = system: KB-3-1
In short: as §1
On the % scale 0 is the no-effect control and ±100 the full control effect; potency means the concentration at half of the fitted maximal effect.

CC(C)CC(=O)O[C@@H]1OC=C(CO[C@@H]2O[C@H](CO)[C@@H](O)[C@H](O)[C@H]2O)[C@H]2[C@@H]3O[C@H]3[C@@](O)(CO)[C@@H]12
inactive: max response (CRL-7250) -0.109% | max response (HEK293) -8.14% | max response (HaCat) 1.46% | max response (KB-3-1) 6.77%

CS(=O)(=O)NCC1CCC(Nc2nc3c(s2)CCSc2ccccc2-3)CC1 (stereo not given)
inactive: max response (CRL-7250) -26.8% | outcome (HaCat) | max response (KB-3-1) -22.2%
active: Potency (HEK293) 14600 nM

COc1c/c(=C2\C=c3ccccc3=N2)[nH]/c1=C\c1[nH]c(C)cc1C
active: Potency (CRL-7250) 1.84 µM | Potency (HEK293) 1300 nM | Potency (HaCat) 4110 nM | Potency (KB-3-1) 2310 nM

Cc1cc(N2CCN([C@@H]3CN[C@H](C(=O)N4CCSC4)C3)CC2)n(-c2ccccc2)n1
inactive: max response (CRL-7250) -17.8% | max response (HEK293) -23.9% | max response (HaCat) -10.6% | max response (KB-3-1) -12.3%

C=C1C[C@]23C[C@H]1CC[C@H]2[C@@]1(C)CCC[C@@]2(C)C(=O)O[C@@H]([C@@H]3O)[C@@H]12
inactive: max response (CRL-7250) -15.4% | max response (HEK293) -8.12% | max response (HaCat) -2.64% | outcome (KB-3-1)

COc1ccc(-n2[nH]c(=O)c3[nH]c4cc(Cl)ccc4c(=O)c3c2=O)c(C)c1
inactive: max response (CRL-7250) 1.23% | outcome (HEK293) | outcome (HaCat)

CC(C)N(CCCCOCC(=O)NS(C)(=O)=O)c1cnc(-c2ccccc2)c(-c2ccccc2)n1
inactive: max response (CRL-7250) -11.5% | outcome (HEK293) | outcome (HaCat)

CCN(Cc1cccnc1)C(=O)CN(c1ccc(OC)nc1)S(=O)(=O)c1ccccc1C
inactive: max response (CRL-7250) -4.21% | outcome (HEK293) | outcome (HaCat)

O=C(O)c1c(O)c(-c2ccccc2)nc2ccccc12
inactive: outcome (CRL-7250) | max response (HEK293) -11.2% | outcome (HaCat)

O=C(O)c1ccccc1NCCc1ccccc1
inactive: max response (CRL-7250) 4.16% | max response (HEK293) 1.97% | outcome (HaCat)

CCNCc1nc2c(N)nc3ccccc3c2n1CC(C)(C)O
inactive: outcome (CRL-7250) | max response (HEK293) -9.18% | outcome (HaCat)

C=C1C(=O)O[C@@H]2C[C@H](C)[C@@]3(O)C=C(C(C)=O)[C@]4(CC3C[C@H]12)C(=O)O[C@H]1C[C@@H](C)C(CCC(C)=O)=CC[C@H]14 (stereo not given in full)
inactive: outcome (CRL-7250) | max response (HEK293) -5.38% | max response (HaCat) -0.117% | outcome (KB-3-1)

CN[C@H](C(=O)N[C@H](C(=O)N(C)[C@H](/C=C(\C)C(=O)O)C(C)C)C(C)(C)C)C(C)(C)c1ccccc1
inactive: max response (HaCat) -1.54%
active: Potency (CRL-7250) 0.0052 µM | Potency (HEK293) 7.3 nM | Potency (KB-3-1) 4.6 nM

CC1OC(OC2C(O)C(OC3CCC4(C)C(CCC5(C)C4CC=C4C6CC(C)(COC7OC(CO)C(O)C(O)C7O)CC(O)C6(C)CCC45C)C3(C)C)OC(C(=O)O)C2O)C(O)C(O)C1OC1OCC(O)C(O)C1O (stereo not given)
inactive: max response (CRL-7250) 3.82% | max response (HEK293) -5.93% | max response (HaCat) -5.35% | outcome (KB-3-1)

C=C1C[C@@]23CCC4[C@@](C)(CCC[C@@]4(C)C(=O)OC)C2CC[C@@H]1C3 (stereo not given in full)
inactive: outcome (CRL-7250) | outcome (HEK293) | outcome (HaCat)

Cc1ccc(C)c(OCCn2cc(C(=O)O)c3ccccc32)c1
inactive: max response (CRL-7250) -3.65% | max response (HEK293) -0.983% | outcome (HaCat) | max response (KB-3-1) 3.13%

C[C@H]1Oc2cc(cnc2N)-c2c(nn(C)c2C#N)CN(C)C(=O)c2ccc(F)cc21
active: Potency (CRL-7250) 0.0366 µM
inactive: max response (HEK293) -113% | max response (HaCat) -103%

OCCc1ccc(O[C@@H]2O[C@H](CO)[C@@H](O)[C@H](O)[C@H]2O)cc1
inactive: max response (CRL-7250) 2.72% | max response (HEK293) 0.276% | max response (HaCat) -3.11% | max response (KB-3-1) -1.98%

COC(=O)c1cc(OC)c(O[C@@H]2O[C@@H](C)[C@H](O)[C@@H](O)[C@H]2O)c(OC)c1
inactive: outcome (CRL-7250) | max response (HEK293) -6.73% | max response (HaCat) -17.1% | max response (KB-3-1) 4.85%

CSc1ccc(C(=O)N[C@@H]2CCCC[C@@H]2NC(=O)CNC(=O)c2cc(C(F)(F)F)ccc2NC(=O)NC(C)C)cc1
inactive: max response (CRL-7250) -1.98% | max response (HEK293) -11.3% | max response (HaCat) -8.38% | max response (KB-3-1) -4.76%

NC(=O)[C@H]1CCS[C@@H]2C[C@]3(CCCN3C(=O)Cc3ccc(NC(=O)COc4ccc(Cl)cc4Cl)cc3)C(=O)N12
active: Potency (HEK293) 7410 nM | Potency (HaCat) 18600 nM
inactive: max response (CRL-7250) -14.3% | max response (HaCat) -24.7%

CC(=O)OC/C=C(\C)C(CC1C(C)=C(OC(C)=O)C(=O)C2C(C)(C)C(O)CCC12C)OC(C)=O (stereo not given)
inactive: max response (CRL-7250) 1.57% | max response (HEK293) -0.0321% | outcome (HaCat) | outcome (KB-3-1)

COC(=O)CC(O)C1OC(c2ccccc2)C(O)C1O (stereo not given)
inactive: max response (CRL-7250) -3.81% | max response (HEK293) 2.88% | max response (HaCat) -28.3% | max response (KB-3-1) 2.62%

C[C@@H]1CC[C@]2(C(=O)O)CC[C@]3(C)C(=CCC4[C@@]5(C)C[C@@H](O)[C@H](O)[C@@](C)(CO)C5CC[C@]43C)C2[C@]1(C)O (stereo not given in full)
inactive: max response (CRL-7250) -3.26% | max response (HEK293) -12.2% | max response (HaCat) 4.14% | max response (KB-3-1) 2.17%

C[C@@H]1O[C@@H](OC[C@H]2O[C@@H](Oc3cc(O)cc4c3C(=O)C(O)(Cc3ccc(O)cc3)O4)[C@H](O)[C@@H](O)[C@@H]2O)[C@H](O)[C@H](O)[C@H]1O (stereo not given in full)
inactive: max response (CRL-7250) 3.09% | max response (HEK293) 1.44% | max response (HaCat) -8.78% | max response (KB-3-1) 8.25%

C=C[C@H]1CN2CC[C@H]1C[C@@H]2C(O)c1ccnc2ccc(OC)cc12 (stereo not given in full)
inactive: outcome (CRL-7250) | max response (HEK293) -7.03% | max response (HaCat) 2.46% | max response (KB-3-1) 4.51%

Cc1ccccc1NC(=O)Nc1ccc(CC(=O)N(C)[C@@H](CC(C)C)C(=O)NCC[C@H](NC(=O)[C@@H]2CCCN2S(=O)(=O)c2cc(Cl)cc(Cl)c2)C(=O)O)cc1
inactive: max response (CRL-7250) -22.4% | outcome (HEK293) | outcome (HaCat)

C=C1C[C@]23C[C@H]1CC[C@H]2[C@@]12CC[C@H](O)[C@@](C)(C(=O)O1)[C@H]2[C@@H]3C(=O)O
inactive: max response (CRL-7250) -11.3% | max response (HEK293) -4.65% | max response (HaCat) -1.9% | max response (KB-3-1) 6.55%

CC(C)[C@@H](CS(=O)(=O)C(C)C)N1C(=O)[C@@](C)(CC(=O)O)C[C@H](c2cccc(Cl)c2)[C@H]1c1ccc(Cl)cc1
active: Potency (CRL-7250) 5.8 µM and 1.86 µM | Potency (HEK293) 16600 nM
inactive: max response (HaCat) -29%

C=C(C(=O)O)C1CCC2(C)CCC(O)C(C)(O)C2C1 (stereo not given)
inactive: max response (CRL-7250) -18% | max response (HEK293) -0.305% | max response (HaCat) -8.51% | max response (KB-3-1) 1.37%

NC(=O)C(CCC(F)(F)F)N(Cc1ccc(-c2ncon2)cc1F)S(=O)(=O)c1ccc(Cl)cc1 (stereo not given)
inactive: max response (CRL-7250) -7.08% | max response (HEK293) -83.5% | max response (HaCat) -84.6% | max response (KB-3-1) -38%

N#CC(c1ccnc(OCc2ccc(CN3CCOCC3)cc2)n1)c1nc2ccccc2s1 (stereo not given)
active: Potency (HEK293) 5170 nM
inactive: outcome (CRL-7250) | max response (HaCat) 0.847% | max response (KB-3-1) -18.3%

C=C(C(=O)O)C1CCC2(C)CCC(O)C(=C)C2C1 (stereo not given)
inactive: max response (CRL-7250) -9.49% | max response (HEK293) -0.847% | max response (HaCat) -10.5% | outcome (KB-3-1)

C=C1C(=O)OC2CC(C)=C(C(C)CCCO)C(O)C12 (stereo not given)
inactive: outcome (CRL-7250) | max response (HEK293) -3.2% | max response (HaCat) -11.4% | outcome (KB-3-1)

Cc1csc(NC(=O)c2ccc(COc3cccc(Cl)c3)o2)n1
inactive: max response (CRL-7250) -4.74% | max response (HEK293) -17.1% | max response (HaCat) 2.26% | max response (KB-3-1) -1.89%

C=CC1(C)CC(OC(=O)/C(C)=C\COC(C)=O)C(C(=C)C(=O)O)C(O)C1C(=C)CO (stereo not given)
inactive: outcome (CRL-7250) | max response (HEK293) -0.348% | max response (HaCat) 3.73% | max response (KB-3-1) 8.05%

C=C1C[C@]23C[C@H]1CC[C@H]2C1=C[C@H]2OC(=O)[C@@](C)([C@H]1[C@@H]3C(=O)O)[C@H]2O
inactive: max response (CRL-7250) 2.1% | max response (HEK293) 4.48% | max response (HaCat) 1.41% | outcome (KB-3-1)

C/C=C/C=C/C(O)=C1\C(=O)[C@]2(C)C3C(C(=O)CC/C=C/C)=C(O)C4(C)C1[C@]1(C)O[C@@]4(O)[C@@]3(C)O[C@@]12O
inactive: max response (CRL-7250) -4.26% | max response (HEK293) -0.736% | outcome (HaCat) | max response (KB-3-1) 8.54%

CC1(C)CC[C@@]2(C(=O)O[C@@H]3O[C@H](CO)[C@@H](O)[C@H](O)[C@H]3O)C(C1)C1=CCC3[C@@]4(C)CC[C@@H](O[C@@H]5O[C@H](C(=O)O)[C@@H](O[C@@H]6OC[C@@H](O)[C@H](O)[C@H]6O)[C@H](O[C@@H]6OC[C@](O)(CO)[C@H]6O)[C@H]5O)C(C)(C)C4CC[C@@]3(C)[C@]1(C)C[C@H]2O (stereo not given in full)
inactive: outcome (CRL-7250) | max response (HEK293) -3.68% | max response (HaCat) 4.43% | outcome (KB-3-1)

CCC(COC)n1nnc2c(Nc3ccc(OC)cc3C)nc(C)cc21 (stereo not given)
inactive: outcome (CRL-7250) | max response (HEK293) -7.21% | max response (HaCat) -0.414% | max response (KB-3-1) 6.85%

C=C1C(=O)O[C@H]2[C@H]1CC/C(C)=C/CC[C@@]1(C)O[C@@H]21
inactive: max response (CRL-7250) -15.8% | max response (HEK293) -18.1% | max response (HaCat) -3.65% | max response (KB-3-1) -4.28%

c1ccc(-c2csc(N3CCOCC3)n2)cc1
inactive: max response (CRL-7250) 1.19% | outcome (HEK293) | max response (HaCat) -7.34% | max response (KB-3-1) 8.26%

CC(C)(C)CCN1C[C@@H]2C(CNC(=O)c3cc(Cl)cc(Cl)c3)[C@@H]2C1 (stereo not given in full)
inactive: max response (CRL-7250) -6.01% | max response (HEK293) -15.4% | max response (HaCat) -17.8% | max response (KB-3-1) -5.02%

C=C1C(=O)O[C@@H]2/C=C(\C)C(=O)/C=C/[C@](C)(O)C[C@@H](OC(=O)C(C)C)[C@@H]12
active: Potency (CRL-7250) 4.04 µM | Potency (HEK293) 805 nM | Potency (HaCat) 2020 nM | Potency (KB-3-1) 7180 nM

CC12CCC(=O)C=C1C(O)CC1C2C(O)CC2(C)C1CC[C@]2(O)C(=O)CO (stereo not given in full)
inactive: outcome (CRL-7250) | max response (HEK293) -5.89% | max response (HaCat) 0.87% | outcome (KB-3-1)
